Assay [1] addresses Voltage-gated inwardly rectifying potassium channel KCNH2 (Homo sapiens) (UniProt Q12809). Nature of the assay: Human Ether-a-go-go-Related Gene (hERG) channel small molecule antagonists: fluorescence cell-based qHTS assay (AID 1671200).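 For activity change, negative = inhibition: hERG-expressing U2OS cells given a thallium stimulus after FluxOR II dye loading; series mostly up to about 77 µM.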 A digest of the protocol: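 In this thallium-flux screen, overnight-cultured U2OS cells bearing the channel are dye-loaded in darkness for an hour, rested 10 min at room temperature, and then monitored kinetically at 480/540 nm for two minutes post-stimulus.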

Assay [2] addresses Cytochrome P450 1A2 (Homo sapiens) (UniProt P05177). Nature of the assay: Cytochrome P450 Family 1 Subfamily A Member 2 (CYP1A2) small molecule antagonists: luciferase reporter qHTS assay (AID 1671199). For activity change, negative = inhibition: series mostly up to about 120 µM. A digest of the protocol: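 CYP1A2 turnover of a luminogenic substrate was quantified after 1 h with NADPH regeneration at room temperature. Furafylline served as positive control.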
Background: In a reporter assay the amount or activity of a reporter protein is the signal.

The target in assay [3] is Cytochrome P450 3A4 (Homo sapiens) (UniProt P08684). Nature of the assay: Cytochrome P450 Family 3 Subfamily A Member 4 (CYP3A4) small molecule antagonists: luciferase reporter qHTS assay (AID 1671201). For activity change, negative = inhibition: series mostly up to about 120 µM. A digest of the protocol:
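CYP3A4 activity was followed with a P450-Glo proluciferin substrate. Test compounds in DMSO were preincubated 10 min; NADPH regeneration then ran 1 h, and light output was read 20 min after detection reagent.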

Structures are written as SMILES. “And” between values parts separate entries of the source, which are not always exact repeats. Identical values can stand only once. Records with an inconclusive call do not appear. Values without a mark were called inactive. The source made the active and inactive calls. Calls come from the whole dose curve; as a rule, active = well fitted curve in the direction sought with a large enough effect in the repeat runs; inconclusive = weak or mixed curves; inactive = no such curve, though single readings can be large; an effect the other way counts as inactive or inconclusive.
% is set by controls: 0 for no effect and ±100 for the full control effect; potency is the fitted concentration of half-maximal effect.
Note: nearly all actives have a fitted effect of over 50% in size.

Sequence of Cytochrome P450 3A4 (Homo sapiens) (P08684 whole entry, looked up): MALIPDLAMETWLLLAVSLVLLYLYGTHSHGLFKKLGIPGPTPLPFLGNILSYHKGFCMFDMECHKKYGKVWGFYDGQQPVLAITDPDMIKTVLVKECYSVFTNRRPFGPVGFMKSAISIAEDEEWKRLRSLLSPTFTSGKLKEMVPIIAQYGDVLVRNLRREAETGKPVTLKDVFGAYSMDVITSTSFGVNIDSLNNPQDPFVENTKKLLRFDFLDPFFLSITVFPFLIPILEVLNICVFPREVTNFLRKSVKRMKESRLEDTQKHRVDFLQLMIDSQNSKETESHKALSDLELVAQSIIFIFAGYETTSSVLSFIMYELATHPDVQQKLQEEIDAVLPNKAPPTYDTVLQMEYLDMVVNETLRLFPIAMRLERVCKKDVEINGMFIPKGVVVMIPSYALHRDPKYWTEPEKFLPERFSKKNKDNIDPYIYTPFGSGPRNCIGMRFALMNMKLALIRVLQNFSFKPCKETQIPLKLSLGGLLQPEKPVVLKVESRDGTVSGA
Sequence of Cytochrome P450 1A2 (Homo sapiens) (P05177 whole entry, looked up): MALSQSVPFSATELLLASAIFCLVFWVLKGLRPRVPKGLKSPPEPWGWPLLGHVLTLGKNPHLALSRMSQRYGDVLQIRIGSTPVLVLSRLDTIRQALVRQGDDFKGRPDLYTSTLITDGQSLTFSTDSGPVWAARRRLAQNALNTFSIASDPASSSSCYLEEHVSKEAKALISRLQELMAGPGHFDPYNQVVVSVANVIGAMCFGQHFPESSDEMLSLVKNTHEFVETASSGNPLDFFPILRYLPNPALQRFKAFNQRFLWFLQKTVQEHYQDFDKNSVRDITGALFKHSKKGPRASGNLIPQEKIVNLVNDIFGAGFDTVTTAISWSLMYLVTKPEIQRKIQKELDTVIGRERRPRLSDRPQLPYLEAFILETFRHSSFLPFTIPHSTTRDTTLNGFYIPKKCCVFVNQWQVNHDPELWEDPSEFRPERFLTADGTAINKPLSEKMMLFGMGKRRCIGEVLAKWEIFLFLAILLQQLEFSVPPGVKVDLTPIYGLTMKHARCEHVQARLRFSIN
Sequence of Voltage-gated inwardly rectifying potassium channel KCNH2 (Homo sapiens) (Q12809 whole entry, looked up): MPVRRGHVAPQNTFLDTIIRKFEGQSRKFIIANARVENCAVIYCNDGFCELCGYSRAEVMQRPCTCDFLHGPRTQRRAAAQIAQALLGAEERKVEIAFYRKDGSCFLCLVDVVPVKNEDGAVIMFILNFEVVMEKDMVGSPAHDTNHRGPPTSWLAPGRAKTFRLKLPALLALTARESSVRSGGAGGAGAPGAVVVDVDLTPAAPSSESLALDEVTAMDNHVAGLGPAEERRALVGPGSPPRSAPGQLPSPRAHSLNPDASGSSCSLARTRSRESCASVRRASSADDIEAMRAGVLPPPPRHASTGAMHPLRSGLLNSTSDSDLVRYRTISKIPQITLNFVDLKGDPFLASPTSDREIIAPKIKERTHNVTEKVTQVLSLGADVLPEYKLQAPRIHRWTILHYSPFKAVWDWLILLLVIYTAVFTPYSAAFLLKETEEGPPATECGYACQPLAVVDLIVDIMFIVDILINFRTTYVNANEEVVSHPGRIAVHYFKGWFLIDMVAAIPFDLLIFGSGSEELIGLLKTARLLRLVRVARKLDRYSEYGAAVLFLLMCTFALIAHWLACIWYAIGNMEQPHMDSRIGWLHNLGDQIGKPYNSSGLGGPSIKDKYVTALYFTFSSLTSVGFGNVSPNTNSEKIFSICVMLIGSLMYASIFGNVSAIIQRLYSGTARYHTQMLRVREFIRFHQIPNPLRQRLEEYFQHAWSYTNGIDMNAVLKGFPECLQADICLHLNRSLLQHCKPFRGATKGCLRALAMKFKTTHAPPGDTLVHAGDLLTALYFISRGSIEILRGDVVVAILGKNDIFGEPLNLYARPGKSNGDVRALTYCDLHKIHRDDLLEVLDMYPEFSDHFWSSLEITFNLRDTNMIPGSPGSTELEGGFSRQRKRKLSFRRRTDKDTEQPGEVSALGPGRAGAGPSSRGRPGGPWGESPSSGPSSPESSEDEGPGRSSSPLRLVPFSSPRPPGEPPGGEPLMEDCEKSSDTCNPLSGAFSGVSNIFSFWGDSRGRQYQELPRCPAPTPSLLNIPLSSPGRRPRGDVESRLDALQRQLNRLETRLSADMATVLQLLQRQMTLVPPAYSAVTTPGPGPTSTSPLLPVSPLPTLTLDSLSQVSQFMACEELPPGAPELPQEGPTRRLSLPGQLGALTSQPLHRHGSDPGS

Take `CC(C)(C)NC(=O)[C@@H]1C[C@@H]2CCCC[C@@H]2CN1C[C@@H](O)[C@H](Cc1ccccc1)NC(=O)[C@H](CC(N)=O)NC(=O)c1ccc2ccccc2n1`: the Potency in assay [1] is 22.2 µM (active).
As to `CC/C(=C(\c1ccc(O)cc1)c1ccc(OCCN(C)C)cc1)c1ccccc1`, the Potency result in assay [2] is “inactive”. The Potency in assay [3] is 12.7 µM (active).
As to `Cc1c(C)c2c(c(C)c1OC(=O)CCC(=O)O)CC[C@@](C)(CCC[C@H](C)CCC[C@H](C)CCCC(C)C)O2`, in assay [1], the Potency result was “inactive”.
Turning to `O=C(c1ccc(F)cc1)C1CCN(CCn2c(=O)[nH]c3ccccc3c2=O)CC1`, the Potency result in assay [2] and in assay [3] was “inactive” throughout.
Consider `O=c1cc(-c2ccc(O)cc2)oc2cc(O)cc(O)c12`, for which the Potency entry in assay [1] was “inactive”.
For the compound `COc1ccc(-c2ccc3cc(C(=O)O)ccc3c2)cc1C12CC3CC(CC(C3)C1)C2`, the Potency entry in assay [2] and in assay [3] was “inactive” each time.
Regarding `CCc1cc(Cc2cc(CC)c(N)c(CC)c2)cc(CC)c1N`, the figures for the Potency in assay [2] and in assay [3] were 10 µM (active) and 0.633 µM (active), respectively.
With `CCCN(CCC)C(=O)C(CCC(=O)OCCCN1CCN(CCOC(=O)Cc2c(C)n(C(=O)c3ccc(Cl)cc3)c3ccc(OC)cc23)CC1)NC(=O)c1ccccc1` (stereo not drawn), the Potency in assay [1] is 0.301 µM (active).
Consider `CCCCCCCC[N+](CCCCCCCC)(CCCCCCCC)CCCCCCCC`, for which the Potency was 70.9 µM (active) in assay [2] and 1.59 µM (active) in assay [3].
For `CCCCCCCC/C=C\CCCCCCCCOCCO` the same measures were “inactive” and 11.6 µM (active).
Turning to `Cc1onc(-c2ccccc2Cl)c1C(=O)N[C@@H]1C(=O)N2[C@@H]1SC(C)(C)[C@@H]2C(=O)O`, the Potency entry in assay [1] is “inactive”.
Take `O=C(Oc1ccccc1)c1ccccc1C(=O)Oc1ccccc1`: the Potency in assay [2] is 5.64 µM (active). Further, the Potency entry in assay [3] is “inactive”.
For `CCN(Cc1cccnc1)C(=O)c1cccc(Cl)c1[C@]1(C)C(=O)N(Cc2ccc(OC)cc2OC)c2ccc(Cl)cc21` the same measures were “inactive” and 0.132 µM (active).
For `Oc1ccc(N=Nc2ccccc2)cc1` the same measures were 16.1 µM (active) and 20.3 µM (active).
For the compound `[Cl][Au]([Cl])[Cl]`, the Potency result in assay [1] was “inactive”.
In the case of `O=C(Nc1cccc(Cl)c1)OCC#CCCl`, the Potency is 1.78 µM (active) in assay [2] and 7.1 µM (active) in assay [3].
As to `COc1ccc(C(=O)/C(Br)=C\C(=O)O)cc1`, the Potency entry in assay [1] was “inactive”.
`O=C(OCC1CO1)C1CCCCC1C(=O)OCC1CO1` (stereo not drawn): the Potency entry in assay [1] was “inactive”.
As to `NC(=O)NS(=O)(=O)c1ccc(N)cc1`, the Potency entry in assay [2] and in assay [3] was “inactive” throughout.
For `c1ccc(CSCc2ccccc2)cc1`, in assay [2], the Potency was 31.6 µM (active). Besides, the Potency result in assay [3] is “inactive”.
For `NC(=O)N1C(=O)C(C(=O)c2cc(Cl)cs2)c2cc(F)c(Cl)cc21` (stereo not drawn) the same measures were 17.8 µM (active) and 5.03 µM (active).
Consider `O=C(c1ccc(O)cc1O)c1ccc(O)cc1O`, for which the Potency is 12.6 µM (active) and 11.2 µM (active) in assay [2]; 5.03 µM (active) and 8.94 µM (active) in assay [3].
For `CCc1cc(Cc2cc(CC)cc(C(C)(C)C)c2O)c(O)c(C(C)(C)C)c1`, in assay [2], the Potency result is “inactive”. In addition, the Potency in assay [3] is 17.8 µM (active).
As to `C1CCCC1`, the Potency entry in assay [1] and in assay [3] was “inactive” in each case.
Turning to `Clc1ccc2n[nH]nc2c1`, the Potency entry in assay [1] and in assay [3] was “inactive” each time.
For `N=C1N=C(N)c2ccccc21`, the Potency entry in assay [1] and in assay [3] was “inactive” in each case.
With `Oc1ccc(C2(c3ccc(O)cc3)CC3CC2C2CCCC32)cc1` (stereo not drawn), the Potency in assay [3] is 38.4 µM (active).
As for `O=C1CCCCCN1SSN1CCCCCC1=O`, the Potency result in assay [1] and in assay [3] was “inactive” in each case.
Take `CNC(=O)c1ccccc1`: the Potency result in assay [3] was “inactive”.
With `C=C(C)C(=O)OCC(O)COc1ccc(C(C)(C)c2ccc(OCC(O)COC(=O)C(=C)C)cc2)cc1` (stereo not drawn), the Potency result in assay [1] and in assay [3] was “inactive” throughout.
Consider `C=CC(=O)OCC(CO)(COC(=O)C=C)COC(=O)C=C`, for which the Potency in assay [3] is 1.01 µM (active) and 1.12 µM (active).
As to `COc1cc(/C=C/C(=O)O[C@H]2CC[C@]34C[C@]35CC[C@]3(C)[C@@H]([C@H](C)CCC=C(C)C)CC[C@@]3(C)[C@@H]5CC[C@H]4C2(C)C)ccc1O`, the Potency result in assay [1] and in assay [3] was “inactive” each time.
`CCOC(=O)O[C@H](C)OC(=O)c1ccc2c(c1)cc(C(=O)NC1CCN(C(C)C)CC1)n2Cc1cc(-c2ccc(Cl)s2)on1`: the Potency in assay [3] is 5.91 µM (active).
In the case of `CCCCCCCCCCC=O`, the Potency result in assay [3] is “inactive”.
On the same count and under the same terms, the result for `CC1=C(/C=C/C(C)=C/C=C/C(C)=C/C=O)C(C)(C)CCC1` reads 28.1 µM (active).
Take `COc1cccc(N)c1`: in assay [1], the Potency result is “inactive”.
Still for that read-out and setting: under `CN1CCN(CCC(=O)N2c3ccccc3Sc3ccc(C(F)(F)F)cc32)CC1` stands 4.77 µM (active).
For the compound `O=C(O)c1ccc(Cl)c(Cl)c1`, the Potency entry in assay [3] is “inactive”.
Take `CCC(C)(C)C1CCCCC1OC(C)=O` (stereo not drawn): in assay [3], the Potency result is “inactive”.
The same measure, in the same setting: the result for `CCCCCCCCCCCCCCCCCC[N+](C)(C)C` reads 71.2 µM (active).
With `CCC(N)(CO)CO`, the Potency result in assay [1] and in assay [3] was “inactive” throughout.
Take `O=c1[nH]cnc2nc[nH]c12`: the Potency entry in assay [1] and in assay [3] was “inactive” each time.
Turning to `CCCCCCCC(=O)[O-].CCCCCCCC(=O)[O-].[Zn+2]`, the Potency entry in assay [3] is “inactive”.
For the compound `Fc1ccc(C(c2ccc(F)cc2)N2CCN(C/C=C/c3ccccc3)CC2)cc1`, in assay [1], the Potency is 0.848 µM (active). The Potency result in assay [3] is “inactive”.
As for `CCN(CC)CCCC(C)Nc1c2ccc(Cl)cc2nc2ccc(OC)cc12` (stereo not drawn), the Potency entry in assay [1] and in assay [3] was “inactive” throughout.
Turning to `OC1(c2ccc(Cl)c(C(F)(F)F)c2)CCN(CCCC(c2ccc(F)cc2)c2ccc(F)cc2)CC1`, the Potency in assay [1] is 0.239 µM (active). The Potency result in assay [3] was “inactive”.
Consider `CC1=NC(C)OC1C` (stereo not drawn), for which, in assay [3], the Potency was 63.3 µM (active).
Turning to `CSc1cnc(C)cn1`, the Potency result in assay [1] and in assay [3] was “inactive” throughout.
`CCCC(c1cc(C(C)(C)C)c(O)cc1C)c1cc(C(C)(C)C)c(O)cc1C`: the Potency in assay [3] is 5.09 µM (active).
In the case of `NC(=O)CC[C@@H]1NC(=O)[C@H](Cc2ccccc2)NC(=O)[C@H](Cc2ccc(O)cc2)NC(=O)CCSSC[C@@H](C(=O)N2CCC[C@H]2C(=O)N[C@@H](CCCN=C(N)N)C(=O)NCC(N)=O)NC(=O)[C@H](CC(N)=O)NC1=O`, the Potency result in assay [1] and in assay [3] was “inactive” throughout.
Turning to `CCCC(C)c1ccccc1O` (stereo not drawn), the Potency entry in assay [1] and in assay [3] was “inactive” each time.
Turning to `CCN(CCC#N)c1ccc(N=Nc2c(Cl)cc([N+](=O)[O-])cc2Cl)cc1`, in assay [3], the Potency entry was “inactive”.
Same read-out and setting: the result for `CCCCN(CCCC)C(=O)N(CCCC)CCCC` reads 5.03 µM (active).
As to `O=C(OC[C@H]1O[C@@H](OC(=O)c2cc(O)c(O)c(OC(=O)c3cc(O)c(O)c(O)c3)c2)[C@H](OC(=O)c2cc(O)c(O)c(OC(=O)c3cc(O)c(O)c(O)c3)c2)[C@@H](OC(=O)c2cc(O)c(O)c(OC(=O)c3cc(O)c(O)c(O)c3)c2)[C@@H]1OC(=O)c1cc(O)c(O)c(OC(=O)c2cc(O)c(O)c(O)c2)c1)c1cc(O)c(O)c(OC(=O)c2cc(O)c(O)c(O)c2)c1`, the results for the activity change, negative = inhibition in assay [1] and in assay [3] were 1.88% [at 15.8 µM] and -11% [at 23.6 µM], respectively.
As for `Oc1cccc2cc3cccc(O)c3c(O)c12`, the Potency result in assay [1] and in assay [3] was “inactive” each time.
As for `CCCCCCCCCCCCCC[P+](CCCC)(CCCC)CCCC` (tested in a mixture with another compound), the Potency in assay [1] was 0.124 µM (active). Also, the Potency entry in assay [3] was “inactive”.
On to `CCN1/C(=C/C=C/c2sc3ccccc3[n+]2CC)Sc2ccccc21`, for which the Potency in assay [3] was 6.01 µM (active).
Turning to `CSc1ccc(C(=O)c2[nH]c(=O)[nH]c2C)cc1`, the Potency entry in assay [1] and in assay [3] was “inactive” throughout.
Take `CCCCCCCCNC(C)C(O)c1ccc(SC(C)C)cc1` (stereo not drawn): the Potency in assay [1] is 0.268 µM (active). In addition, the Potency entry in assay [3] is “inactive”.
With `CC(C)C(C)(C)C(C)(C)C(C)(C)S`, the Potency result in assay [1] is “inactive”.
As for `O=C(O)c1c(Cl)cccc1Cl`, the Potency entry in assay [1] and in assay [3] was “inactive” each time.
For `Oc1c(Cl)cc(Cl)c2cccnc12`, the Potency result in assay [1] is “inactive”.
As to `CCCCCCCC/C=C/CCCCCCCC1=NCCN1CCO`, the Potency in assay [3] was 31.7 µM (active).

Source of the values: PubChem BioAssay (Tox21).
